The values below come from PubChem BioAssay (EPA / NIEHS).

The source made the active and inactive calls. The calls were made as follows: active = hit-call score of the fitted dose curve at least 0.9, where 1 is the maximum; inactive = score below 0.9.

The assay can be described thus: BSK_SAg_SRB: Viability Assessment in the BioMAP Diversity Plus: SAg Assay (AID 2283096).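 Also: cells read one day after compound addition; hits may be either gain or loss of signal compared with DMSO.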 The following applies: primary human HUVEC with PBMC. Here is the method: BSK_SAg is a cell-based, multiplexed-readout assay that uses umbilical vein endothelium and peripheral blood mononuclear cells, a human vascular primary cell co-culture, with measurements taken at 24 hours after chemical dosing in a 96-well plate.BSK_SAg_SRB is an assay component measured in the BSK_SAg assay. It measures protein content, a form of viability reporter, as detected with absorbance signals by Sulforhodamine staining technology.Data from the assay component BSK_SAg_SRB was analyzed into 1 assay endpoint. This assay endpoint, BSK_SAg_SRB, was analyzed with bidirectional fitting relative to DMSO as the negative control and baseline of activity. Using a type of viability reporter, gain or loss-of-signal activity can be used to understand changes in the signaling. Furthermore, this assay endpoint can be referred to as a primary readout, because this assay has produced multiple assay endpoints where this one serves a signaling function. To generalize the intended target to other relatable targets, this assay endpoint is annotated to the cell morphology intended target family, where the subfamily is cell conformation.
The levels of cell surface (or secreted, indicated by the prefix "s") biomarker endpoints were measured by ELISA. Overt cytotoxicity to cells in confluent adherent cultures (all systems other than the BT system) was assessed by measuring total protein levels using sulforhodamine B (SRB) staining in parallel cultures at the time of biomarker measurements, indicated as SRB endpoints. For proliferation assays for adherent cell types, individual cell types are cultured at sub-confluence and relative cell numbers quantified by SRB staining at time points optimized for each system (48 h: 3C and CASM3C systems; 72 h: BT and HDF3CGF systems; 96 h: SAg system). SRB was performed by staining cells with 0.1% SRB after fixation with 10% TCA and reading wells at 560 nm.Viability and proliferation of PBMC (T cells) was quantified by Alamar Blue reduction for the SAg and BT systems. For PBMC viability (referred to as PBMC Cytotoxicity within the assay endpoint names), cells were plated (75,000/well in a 96-well plate) and then chemical samples added for 1 h before addition of activators, SEB and TSST-1 (20 ng/mL final concentration each). Cells were incubated for 90 h. Then, Alamar Blue (20 uL/well) (Invitrogen, Cat DAL1100) was added for 6 h, and the plates were read with a fluorescence microplate reader at 546/580 nm (excitation/emission). For PBMC proliferation, cells were plated and activated as above but incubated for only 16 h prior to addition of Alamar Blue. Plates were read after 6 h.
Turning to `CS(=O)(=O)c1ccc([C@@H](C[C@H]2CCC(=O)C2)C(=O)Nc2cnccn2)cc1Cl`, the outcome was inactive.

For `CO[C@@H]1COCC[C@@H]1N[C@@H]1CC[C@@](C(=O)N2CCc3ncc(C(F)(F)F)cc3C2)(C(C)C)C1`, the result was inactive.

In the case of `COC(=O)[C@H]1[C@H]2C[C@@H]3c4[nH]c5cc(OC)ccc5c4CCN3C[C@H]2C[C@@H](OC(=O)c2cc(OC)c(OC)c(OC)c2)[C@@H]1OC`, the AC50 is 25.9 µM (active). On to `CCc1nc(N)nc(N)c1-c1ccc(Cl)cc1`, for which the outcome was inactive.

As to `OCC(O)CO`, the result was inactive. Regarding `CCCCc1nc2cccnc2n1Cc1ccc(-c2ccccc2-c2nnn[nH]2)cc1`, the outcome was inactive. Consider `CC(=O)S[C@H](C(=O)N[C@H]1Cc2ccccc2[C@H]2CCC[C@@H](C(=O)O)N2C1=O)C(C)C`, for which the result was inactive. On to `C#CC(O)C(CC)CCCC` (stereo not given), for which the result was inactive.

Take `O=C(NS(=O)(=O)/C=C/c1cccs1)c1ccc(F)cc1Br`: the outcome was inactive. On the same count and under the same terms, to `CN(C)C(=O)NC1(c2ccccc2)CCN(CC[C@@]2(c3ccc(F)c(F)c3)CN(C(=O)c3ccccc3)CCO2)CC1` belongs “inactive”; to `Cc1cc(Cc2ccc(N)c(C)c2)ccc1N`, “inactive”; to `O=C(Oc1ccccc1)c1cccc(C(=O)Oc2ccccc2)c1`, “inactive”. Take `CC(=O)CC(c1ccccc1)c1c(O)c2ccccc2oc1=O` (stereo not given): the result was inactive. As for `CCCC(=O)O`, the outcome was inactive. With `Nc1nc(Cl)nc2c1ncn2[C@H]1C[C@H](O)[C@@H](CO)O1`, the AC50 was 0.554 µM (active). With `CCCCC(CC)CO` (stereo not given), the result was inactive.

`O=[Si]=O`: the outcome was inactive. Same read-out and setting: to `CC1(C)C(=O)NC(=O)N1CO` belongs “inactive”. On to `Cc1c(C)c2c(c(C)c1O)CCC(C)(COc1ccc(CC3SC(=O)NC3=O)cc1)O2` (stereo not given), for which the AC50 was 23.7 µM (active). Still for that read-out and setting: next, `CCCCCCC(C=O)=Cc1ccccc1`: 35.3 µM (active).

For `C/C=C/C=C/C(=O)O`, the result was inactive. Still for that read-out and setting: next, `NC(=Nc1ccccc1)Nc1ccccc1`: “inactive”. For the molecule `CN(C)CCCN1c2ccccc2Sc2ccc(Cl)cc21`, the AC50 was 28.3 µM (active). As for `CC(C)NCC(O)c1ccc(O)c(O)c1` (stereo not given), the outcome was inactive.

In the case of `CC(=O)O`, the result was inactive.

As to `CCCCCCCC(=O)OC`, the result was inactive. Same read-out and setting: next, `O=C1NC(=O)C(c2ccccc2)(c2ccccc2)N1`: “inactive”; `CCCCCCCCCCCCCCCCO`: “inactive”. Same read-out and setting: next, `CN(C)CCCN(C)CCCN(C)C`: “inactive”. Turning to `CC(=O)O[C@]1(C(C)=O)CC[C@H]2[C@@H]3C=C(Cl)C4=CC(=O)[C@@H]5C[C@@H]5[C@]4(C)[C@H]3CC[C@@]21C`, the AC50 is 31.2 µM (active). In the case of `COc1ccc(C(=O)Nc2nc3ccccc3c(NCc3ccccc3)c2C#N)cc1`, the result was inactive. Same read-out and setting: to `S=c1[nH]c2ccccc2s1` belongs “inactive”; to `CC(=O)[C@@]1(O)CC[C@H]2[C@@H]3CCC4=CC(=O)CC[C@]4(C)[C@H]3CC[C@@]21C`, “inactive”. On to `CC(C)COC(=O)CCCCC(=O)OCC(C)C`, for which the result was inactive. As to `Cc1ccc(C(C)(C)C)c(O)c1`, the result was inactive. Regarding `Nc1nc(=S)c2[nH]cnc2[nH]1`, the result was inactive. On the same count and under the same terms, to `CCCC[C@H]1CN(CC2CCOCC2)C(=O)OC12CCN(C1(C)CCN(C(=O)c3c(C)ncnc3C)CC1)CC2` belongs “inactive”.

Regarding `NC=O`, the result was inactive. Still for that read-out and setting: to `c1ccc2occc2c1` belongs “inactive”; to `CN(C)C(=O)NC1(c2ccccc2)CCN(CCC[C@]2(c3ccc(Cl)c(Cl)c3)CCCN(C(=O)c3ccccc3)C2)CC1`, “inactive”.

The term AC50 denotes the midpoint of the concentration-response curve, whichever way the signal moves.
